In PubChem BioAssay (NCATS):
Results filed as inconclusive are left out. Activity calls are given as the source filed them. Calls come from the whole dose curve; as a rule, active = well fitted inhibition curve with a large enough effect; inconclusive = small, poorly fitted or top-dose-only effect; inactive = no such curve, though single readings can be large or run the other way.

target: Rap guanine nucleotide exchange factor 3 (Homo sapiens) (UniProt O95398); assay: Confirmatory qHTS for antagonist of cAMP-regulated guanine nucleotide exchange factor 3 (EPAC1) (AID 1645880); conditions: EPAC1 Rap1B-BODIPY-GDP exchange, fluorescence; series mostly up to 115 µM; activity, negative = inhibition: at the top concentration; note: nearly all actives have a fitted effect of over 55% in size;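 for activity, negative = inhibition: plate controls were DMSO only for no effect and full effect of the ATA control for full effect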
Sequence (O95398 whole entry, looked up): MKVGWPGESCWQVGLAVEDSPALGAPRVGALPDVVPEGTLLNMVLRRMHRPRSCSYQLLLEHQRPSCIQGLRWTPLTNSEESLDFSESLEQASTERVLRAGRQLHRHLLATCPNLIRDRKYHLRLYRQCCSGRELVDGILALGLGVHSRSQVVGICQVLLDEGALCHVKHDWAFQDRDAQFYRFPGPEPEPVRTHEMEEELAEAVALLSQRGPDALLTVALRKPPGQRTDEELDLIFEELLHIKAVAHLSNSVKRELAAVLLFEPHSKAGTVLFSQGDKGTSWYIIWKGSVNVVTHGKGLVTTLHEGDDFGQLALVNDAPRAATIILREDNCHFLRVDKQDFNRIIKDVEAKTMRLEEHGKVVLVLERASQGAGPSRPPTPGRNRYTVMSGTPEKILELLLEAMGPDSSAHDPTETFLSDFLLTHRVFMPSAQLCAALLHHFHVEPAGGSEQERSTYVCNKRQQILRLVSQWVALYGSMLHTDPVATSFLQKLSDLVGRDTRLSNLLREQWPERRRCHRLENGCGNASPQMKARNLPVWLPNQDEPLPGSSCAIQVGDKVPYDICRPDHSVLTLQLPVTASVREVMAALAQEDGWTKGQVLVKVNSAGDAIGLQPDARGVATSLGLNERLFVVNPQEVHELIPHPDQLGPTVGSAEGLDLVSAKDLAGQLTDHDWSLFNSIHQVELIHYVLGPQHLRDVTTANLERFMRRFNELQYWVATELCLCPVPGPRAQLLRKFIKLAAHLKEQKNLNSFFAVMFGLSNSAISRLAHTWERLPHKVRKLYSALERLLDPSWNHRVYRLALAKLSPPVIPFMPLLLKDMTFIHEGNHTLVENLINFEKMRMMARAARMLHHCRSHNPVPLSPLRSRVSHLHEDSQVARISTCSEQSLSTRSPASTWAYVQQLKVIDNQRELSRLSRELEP
Outline: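 Released BODIPY-GDP fluoresces less than Rap1-bound BODIPY-GDP; the signal is followed at 480/540 nm at 5-min intervals over 30 min, after 5 min at room temperature. Reactions contain 100 nM EPAC1, 250 nM RAP1B-BODIPY-GDP and 50 uM GDP; results are normalized to ATA and DMSO.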
Potency is the fitted concentration of half-maximal effect.

| Structure (SMILES) | Potency | activity, negative = inhibition |
| --- | --- | --- |
| Cc1ccc(O)c(N=Cc2cc(Cc3ccccc3)cc([N+](=O)[O-])c2O)c1 | 33.8 µM (active) |  |
| CCc1ccc(NC(=O)CSc2nnc(Cc3cccn3C)n2-c2ccc(OC)cc2)cc1 |  | -28.4% (inactive) |
| CN(c1ccc(C(=O)NCc2ccc3c(c2)OCO3)cc1)S(=O)(=O)c1ccccc1 |  | -15.7% (inactive) |
| CS(=O)(=O)Nc1ccc(C2=NN(C(=O)c3cccc(F)c3)C(c3cccs3)C2)cc1 (stereo unspecified) |  | -23.7% (inactive) |
| O=[N+]([O-])c1cc(-c2ccccc2)cc([N+](=O)[O-])c1O | 75.7 µM (active) |  |
| O=C1CNC(=O)c2c(nc3n2CCC3)N1 |  | -8.24% (inactive) |
| COc1cc(/C=N/NC(=O)c2ccccn2)ccc1OC(=O)c1ccc(Br)cc1 |  | -27.7% (inactive) |
| COc1ccc(NC(=O)C2=NN(c3ccccc3)C(=O)CC2)cn1 |  | -26.3% (inactive) |
| O=[N+]([O-])c1cc2ccccc2c(O)c1O | 31.6 µM (active) |  |
| CCc1nc2ccc(C(=O)N(C)Cc3ccccc3)cn2c1N(CC)Cc1cccc(Br)c1 |  | -24.8% (inactive) |
| Cc1ccc(S(=O)(=O)N2[C@@H](c3ccc(Br)cc3)C(C(=O)O)=CC[C@H]2c2ccc(C(C)C)cc2)cc1 | 16.9 µM (active) |  |
| COc1ccc(C(C(=O)c2ccccc2)c2ccccc2)cc1 (stereo unspecified) |  | 21.9% (inactive) |
| COc1ccc(C2=Cc3ccccc3C(CC(=O)C3CC3)N2c2ccc(C#CCCO)cc2)cc1 (stereo unspecified) |  | -26% (inactive) |
| CC(=O)N1CCc2nc3sc(C(=O)Nc4ccc(Cl)cc4F)c(N)c3c(C(F)(F)F)c2C1 |  | -29.7% (inactive) |
| CCN(CC(=O)Nc1ccccc1C(F)(F)F)C(=O)c1cc2c(s1)CCCCC2 |  | -21.9% (inactive) |
| Cc1ccc2c(c1)C(c1ccccc1)CC(=O)O2 (stereo unspecified) |  | -23.7% (inactive) |
